According to PubChem BioAssay (NCI):
Compounds without any hit were thinned out: in the full panel of roughly 83,000, 20% have a hit.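 48-hour exposure, single concentration, 96-well plates; percent growth endpoint where 0 means no net growth. Active: below 10.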 Unmarked numbers belong to inactive results. Active and inactive are the calls of the source.

Legend:
Assay in all cases: NCI-60 one-dose screen, 48 h (100 = growth as untreated, 0 = no growth, -100 = all killed)
Details in all cases: 10 µM unless noted
T-47D breast = system: T-47D breast
BT-549 breast = system: BT-549 breast
MDA-MB-435 melanoma = system: MDA-MB-435 melanoma
SW-620 colon = system: SW-620 colon
MCF7 breast = system: MCF7 breast
HCT-116 colon = system: HCT-116 colon
HCC-2998 colon = system: HCC-2998 colon
KM12 colon = system: KM12 colon

Compound	growth (T-47D breast)	growth (BT-549 breast)	growth (MDA-MB-435 melanoma)	growth (SW-620 colon)	growth (MCF7 breast)	growth (HCT-116 colon)	growth (HCC-2998 colon)	growth (KM12 colon)
CC(C)/C=C/CC[C@](C)(O)[C@H]1CC[C@]2(C)[C@@H]1CC[C@@H]1[C@@]3(C)C/C(=C/c4cccc(C(F)(F)F)c4)C(=O)C(C)(C)[C@@H]3CC[C@]12C	73.8%	95.9%	99.3%	93.3%	82%	76%	104%	99.8%
C[C@@H](C(=O)O)c1ccc2c3cc(Cl)ccc3n(Cc3cc(=O)oc4ccc(Cl)cc34)c2c1	86.8%	86.7%	104%	107%	90.7%	87.8%	101%	99%
Cn1cc(-c2csc(-c3cn(CCNC(=O)OC(C)(C)C)c4ccc(F)cc34)n2)c2cccnc21	1.12% (active)	65.4%	77.6%	88.4%	47.3%	82.6%	93.5%	52.7%
COc1cnc2c(c1)C(=O)c1c-2n(CCCNC(C)C)c(=O)c2cc([N+](=O)[O-])ccc12	-24.9% (active)	-63.1% (active)	-95.8% (active)	-38.8% (active)	-47.4% (active)	-51% (active)	-83.4% (active)	-39.8% (active)
COc1cc2c(cc1-c1c(C)noc1C)ncc1nc(C3CCC(F)(F)CC3)n([C@@H](C)COC(F)F)c12	29.2%	56.3%	36.5%	62.5%	13.6%	34.1%	52.3%	41.8%
Cc1ccc2[nH]cc(-c3nc(-c4cn(C)c5ncccc45)cs3)c2c1	41.5%	82.9%	79.3%	109%	55.1%	74.9%	88.8%	77.9%
CN1CCN(c2ccc3nc(-c4[nH]ncc4Nc4ncnc5c4OCCCN5)[nH]c3c2)CC1	-27.4% (active)	-74.2% (active)	-80.1% (active)	-58.1% (active)	-57.2% (active)	-11.8% (active)	-84.2% (active)	-72.7% (active)
OCC(CO)(CCl)CCl	94.2%	95.6%	105%	101%	94.2%	78.6%	101%	99.9%
COc1ccc(C2CC(=O)c3c(nc4ccc(Cl)cc4c3N)C2)cc1 (stereo not drawn)	109%	102%	93.6%	106%	95.6%	100%	111%	103%
NCCn1cc(-c2nc(-c3c[nH]c4ncccc34)cs2)c2cc(F)ccc21	26.3%	95.7%	81.7%	50.2%	57.2%	61.4%	96.2%	65.6%
C=C1C(=O)O[C@H]2[C@H]1CC/C(Cn1cc(-c3ccc(F)cc3)nn1)=C\CC[C@@]1(C)O[C@@H]21	-48.1% (active)	43.5%	-31.4% (active)	-40.6% (active)	-55.6% (active)	-86% (active)	-11.6% (active)	54.6%
Nc1nc(Br)nc2c1ncn2C1CC(O)C(CO)O1 (stereo not drawn)	70.1%	50.1%	56.5%	60.1%	28.4%	37.9%	58.9%	78.6%
COc1cc(/C=C/c2cc(/C=C/c3ccc(O)c(OC)c3)n(-c3ccc(Cl)cc3)c(=O)n2)ccc1O	86%	66.9%	74.9%	85.6%	47.6%	50.6%	104%	77%
Cc1cc(N2CCCCC2)nc(N(CCNc2ccnc3cc(Cl)ccc23)Cc2ccco2)n1	-29.3% (active)	42.4%	32.8%	21.9%	10.7%	2.13% (active)	92.6%	31.9%
Cn1cc(-c2csc(-c3c[nH]c4ccc(F)cc34)n2)c2cccnc21	44.3%	57.4%	-28% (active)	26.5%	19.3%	23.1%	71.7%	20.6%
C/C(=N\Nc1cc(C)c2cc(C)ccc2n1)c1ccccn1	-50.4% (active)	21.2%	-89.4% (active)	-81.3% (active)	-76.1% (active)	-72.6% (active)	-25.9% (active)	-46.9% (active)

Compound	growth (T-47D breast)	growth (BT-549 breast)	growth (MDA-MB-435 melanoma)	growth (SW-620 colon)	growth (MCF7 breast)	growth (HCT-116 colon)	growth (HCC-2998 colon)	growth (KM12 colon)
COc1cc(C(=O)/C=C/c2cc(-c3ccc4c(c3)OCO4)n[nH]2)cc(OC)c1OC	19.7%	-11.2% (active)	40%	-15.1% (active)	6.06% (active)	6.54% (active)	85.4%	1.81% (active)
Cc1cccc(C)c1NC(=O)CSC(=S)N1CCCCC1	85.4%	105%	110%	103%	97.8%	99.7%	100%	97.8%
C=C(C)[C@@H]1CC[C@]2(C=NCCCNCCCCNCCCN)CC[C@]3(C)[C@H](CC[C@@H]4[C@@]5(C)CCCNC(C)(C)[C@@H]5CC[C@]43C)[C@@H]12	90.8%	98.2%	94.8%	88.4%	89.4%	77.7%	100%	98.2%
c1ccc(CN2C(c3ccccc3)=Nc3ccccc3C2c2c[nH]c3ccccc23)cc1 (stereo not drawn)	27.8%	96.3%	39.2%	27.1%	23.5%	14.3%	41.8%	56.8%
CCCCCCCN(CCCCCCC)C(=N)c1ccnc2ccccc12	-39.9% (active)	56%	-88.5% (active)	-75.9% (active)	-62.2% (active)	-83.7% (active)	-87% (active)	-16.8% (active)
CC(C)=CCC/C(C)=C/CC/C(C)=C/CSC[C@H](NC(=O)CCCCCN1CCN(C)CC1)C(=O)NC1CCCCCC1	36.9%	90.5%	50.2%	-22.1% (active)	7.39% (active)	-61% (active)	19.3%	66.1%
Cc1ccc2c(c1)c1nc3cc(C)c(C)cc3nc1n2CCN(C)C	23.2%	50.2%	16.1%	12.5%	-6.81% (active)	8.95% (active)	32.9%	21.7%
C=C(C)[C@@H]1CC[C@]2(C)[C@H](CC=C3[C@@H]4CC(C)(C)CC[C@]4(C(=O)OC)CC[C@]32C)[C@@]1(C)CC/C(N)=N/O	6.99% (active)	63.7%	80.5%	67.6%	3.92% (active)	18.5%	-53% (active)	61%
COc1cccc(-c2nn(-c3ccccc3)cc2-c2ccnc(NCCCO)c2)c1	26.7%	55.2%	-15.5% (active)	21.3%	29.5%	22.9%	65.5%	34.1%
COc1ccc(C(=O)c2cc(OC)c(OC)c(OC)c2)cc1/C=C/C(=O)c1cc(OC)c(OC)c(OC)c1	89.7%	86.8%	65.2%	92.9%	75.2%	67.8%	100%	86.6%
NS(=O)(=O)c1ccc(CCNC(=O)/C=C/c2ccc(Cl)cc2)cc1	90.7%	108%	95.6%	102%	92.5%	100%	116%	98.6%
CCSc1ncnc2c1ncn2C1OC(CO)C(O)C1O (stereo not drawn)	29.1%	49%	24%	28.4%	19.2%	12%	8.16% (active)	11.8%
N#C/C(=C\c1ccc(-c2ccc(Cl)cc2)o1)c1nc(-c2ccco2)cs1	-27.1% (active)	103%	101%	98.5%	14.5%	101%	46.3%	67.3%
Nc1c2c(nc3ccc(Br)cc13)CC(c1ccccc1)CC2=O (stereo not drawn)	43.1%	42.9%	-43.4% (active)	26.1%	21.1%	31.9%	62.9%	24.7%
C[C@@H]1CCCCCCCCC[C@H](O)C(=O)C[C@@H](SC[C@@H](O)C(=O)O)C(=O)O1	75.8%	91.8%	103%	103%	33.9%	54.5%	109%	95.8%
